Screening data: PubChem, National Center for Advancing Translational Sciences (NCATS)
A selection: hits, their analogues and other compounds. The true share with any hit is near 3%.
Sm TGR block = blocks Schistosoma mansoni thioredoxin glutathione reductase; Q962Y6; purified TGR, DTNB reduction, TNB absorbance 405 nm; Potency, µM (series often up to 114 µM), hits mostly inhibitors; actives 3% (n = 360,000); active means well fitted inhibition curve with a large enough effect; inconclusive means small, poorly fitted or top-dose-only effect; inactive means no such curve, though single readings can be large or run the other way; further: nearly all actives have a fitted effect of over 60% in size
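First, TGR (20 nM dispensed) and NADPH were mixed with compound. Second, a 15 min room-temperature incubation followed. Third, further NADPH and then DTNB were added to start the reaction. Finally, TNB absorbance was monitored kinetically.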
SARS PLP yeast = blocks SARS-CoV papain-like protease in a yeast assay. actives 0.19% (n = 330,000). S. cerevisiae expressing SARS-CoV PLpro, growth rescue. Potency, µM (titrated, usually from 32.9 µM), most hits filed as activators. AID 485353; calls by dose curve; further: nearly all actives have a fitted effect of over 55% in size
Large screens that a line does not name were inactive.

Cc1ccc(C)c(N2CCN(C(=O)Cn3cnc4onc(-c5ccc(F)cc5)c4c3=O)CC2)c1	none (no result: SARS PLP yeast)
Cc1ccccc1CS(=O)(=O)Cc1ccc(C(=O)NCc2ccc(F)cc2)o1	none (no result: SARS PLP yeast)
CCN(CC)S(=O)(=O)c1cc(NC(=O)C2=COCCO2)ccc1Cl	none
CCOC(=O)c1c(-c2ccco2)csc1NC(=O)COC(=O)c1cnc(C)cn1	Sm TGR block 28.2µM
COC(=O)C1=C(O)/C(=C\c2cc(C)n(-c3ccccc3F)c2C)N=C1C	Sm TGR block 25µM
CC(=O)Nc1ccc(C23CC4CC(CC(C4)C2)C3)cc1	none
Cc1c(C(=O)Nc2nc(-c3ccc(F)cc3)ns2)oc2ccc(Br)cc12	none (no result: SARS PLP yeast)
COC(=O)\C(C(C)=O)=C(/C=C/C=C/C=C/N(C)C)N(C)C	Sm TGR block 35.5µM
CCOc1ccc(OCC)c(S(=O)(=O)N2CCN(c3cccc(C)c3C)CC2)c1	none (no result: SARS PLP yeast)
CC(C)c1cc(=O)oc2c3c4c(cc12)CCCN4CCC3	Sm TGR block 45µM
CCOC(=O)c1cc(-c2ccccc2)n(CCC(=O)NCCc2ccc(C)cc2)c1C	none (no result: SARS PLP yeast)
O=C(NC1(C(F)(F)F)Oc2ccc(Cl)cc2O1)N1CCC2(CC1)OCCO2 (centres undefined)	Sm TGR block 45µM
Cc1ccc(-c2nc(CS(=O)CC(=O)NCc3ccccc3Cl)c(C)o2)cc1 (centres undefined)	none (no result: SARS PLP yeast)
COc1ccccc1NC(=S)NC(C)=O	none
Cc1cc(C)nc(SC2CC(=O)N(c3ccc(Cl)cc3)C2=O)n1 (centres undefined)	Sm TGR block inconclusive
Cc1cc2c(n1-c1ccc(C(=O)O)cc1)CCCCC2	Sm TGR block 25.1µM
CCn1ccc2c(OCC(=O)Nc3ccc(C(C)=O)cc3)cccc2c1=O	none (no result: SARS PLP yeast)
CCCCC(=O)NC(c1ccc(C(C)C)cc1)c1ccc2cccnc2c1O (centres undefined)	SARS PLP yeast 7.1µM
COc1ccc(OC)c(CNC(=O)c2ccc3nc(C(C)C)oc3c2)c1	none (no result: SARS PLP yeast)
CCOC(=O)C1=C(C)NC(=O)NC1c1ccc(-c2ccccc2F)o1 (centres undefined)	Sm TGR block inconclusive
O=S(=O)(c1ccccc1)c1nc(-c2ccco2)oc1NCc1ccccc1	Sm TGR block 35.5µM
O=C(N/N=C\c1ccc(Br)o1)C1COc2ccccc2O1 (centres undefined)	none (no result: Sm TGR block)
Cc1cccc(OCC(=O)Nc2cccc3cccnc23)c1C	none (no result: SARS PLP yeast)
COc1ccc(NC(=O)c2ccc(-c3nc(CSc4ccccc4)c(C)o3)cc2)c(OC)c1	none (no result: SARS PLP yeast)
O=C(O)CCN1CC2([N+](=O)[O-])C=CC(=O)C([N+](=O)[O-])(C1)C2CC(=O)c1ccccc1 (centres undefined)	Sm TGR block 18µM
CC(C)OCCCn1c(SCC(N)=O)nc2c(sc3ccccc32)c1=O	none (no result: SARS PLP yeast)
COc1ccc(OCC(=O)NCc2ccc3c(c2)CCN3C(=O)c2cccc(C)c2)cc1	none (no result: SARS PLP yeast)
O=C(O)c1cc(NN=C2c3ccccc3-c3ccccc32)ccc1Cl	Sm TGR block inconclusive
COc1ccc(CCN2C(=O)N(c3cccc(C)c3)C(=O)C2CC(=O)Nc2ccccc2)cc1OC (centres undefined)	none (no result: SARS PLP yeast)
O=C(Nc1ccc(Cl)cc1)c1ccc2oc(=O)n(Cc3ccccc3)c2c1	none (no result: SARS PLP yeast)
O=C(CCSc1ccccc1)NCCSCc1ccco1	none
COc1ccc(-c2nnn(CC#N)n2)cc1OC	none
COc1ccc(CNC(=O)Cc2c(C)c3c(cc(C)c4c(C)coc43)oc2=O)cc1OC	none (no result: SARS PLP yeast)
CCOC(=O)C1=C(C)S/C(=C\N(C)C)C1=O	none
CCCCC1=CC2=CC(=O)C(C)(OC(=O)CCc3ccccc3)C(=O)C2=CO1 (centres undefined)	Sm TGR block 45µM
CCn1c(C)nc2cc(C(=O)n3cc(C(=O)c4cc(F)ccc4O)cn3)ccc21	none
COc1ccc(NCc2cc3cc4c(cc3n(CC(=O)Nc3ccc(C)cc3)c2=O)OCO4)cc1	none (no result: SARS PLP yeast)
CCOC(=O)c1c(-c2ccc(C)o2)csc1NC(=O)CSc1ncn[nH]1	Sm TGR block 20µM
C/C=C\C=C/C(=O)Nc1cccc(C2=NOC3(C2)C[C@@H](C(N)=O)N(C(=O)c2ccc(Cl)cc2)C3)c1 (some centres undefined)	Sm TGR block 3.2µM
CCN(CCO)c1nc(SC)nc2c1sc1nc(-c3ccco3)c3c(c12)CCC3	Sm TGR block 3.5µM
CC1=CC(=O)c2ccccc2C1=O	Sm TGR block 28µM
COc1ccc(-n2c(=O)c3c4c(sc3n(Cc3ccc(C(C)(C)C)cc3)c2=O)CCC4)c(OC)c1	none (no result: SARS PLP yeast)
Cc1ccc(S(=O)(=O)CCC(=O)NCc2ccccc2)cc1	none
Cc1[nH]c2ccccc2c1C(C#N)(C#N)C1C(=O)c2ccccc2C1=O	Sm TGR block 45µM
CC(=O)Nc1cccc(NC(=O)Nc2ccc(C)c(Cl)c2)c1	none
COc1cccc(N2CCN(C(=O)CCc3c(C)nc4c(c3C)c(=O)n(C)c(=O)n4C)CC2)c1	none (no result: SARS PLP yeast)
O/N=C/c1ccc2ccccc2n1	none
O=C(/C=C/c1cccnc1)/C=C/c1cccnc1	Sm TGR block 3.2µM
COc1ccc(C(C(=O)NC2CCCCC2)N(C(=O)CCl)c2ccc(Cl)cc2)cc1 (centres undefined)	Sm TGR block 1.6µM
CCn1c(CN2CCCCC2)nc2cc(NC(=O)COc3ccccc3C(C)(C)C)ccc21	none (no result: SARS PLP yeast)
COc1ccc(OC)c2sc(N(Cc3cccnc3)C(=O)c3ccco3)nc12	none (no result: SARS PLP yeast)
O=C(Nc1cccc(C(=O)OCc2cc(=O)n3nc(C4CC4)sc3n2)c1)c1cccc(F)c1	none (no result: SARS PLP yeast)
COc1ccc(C(=O)c2ccsc2N)cc1	Sm TGR block 13µM
Cc1cccc(NC(=O)CSc2nc(N)c(NC(=O)c3ccccc3F)c(=O)[nH]2)c1	none
CN(C)c1ccc(CNC(=O)c2cnc3sc(N4CCCCCC4)nn3c2=O)cc1	none (no result: SARS PLP yeast)
CCC1c2ccc(C)n2CCN1C(=O)Nc1ccccc1OC (centres undefined)	Sm TGR block 25µM
CCOc1ccc(NC(=O)N2CCC(n3nnc4ccccc43)CC2)cc1	none (no result: Sm TGR block)
COC(=O)N1C(=O)[C@](CC(C)C)(c2ccccc2)N1C(=O)OC	Sm TGR block 7.9µM
Nc1cnn(-c2ccccc2)c(=O)c1Cl	none
O=C(O)COCC(=O)N1CCCN(c2ccc(C(F)(F)F)cn2)CC1	Sm TGR block 40µM
Cc1cc(C)cc(-n2ccnc2SCC(=O)Nc2nc3ccc(C)cc3s2)c1	none (no result: SARS PLP yeast)
CCOc1cc(/C=C2/COc3ccccc3C2=O)ccc1OCC(=O)N(C)C	Sm TGR block 31.6µM
COc1ccccc1N1C(=O)C=C(Sc2nc(C)cc(C)n2)C1=O	Sm TGR block 1µM
CCOC(=O)N1CCC(=NNS(=O)(=O)c2cccc([N+](=O)[O-])c2)CC1	Sm TGR block 28µM
Cc1cccc(Cn2c(SCc3ccc(C(=O)NCCc4ccccc4)cc3)nc3ccncc32)c1	none (no result: SARS PLP yeast)
Cc1ccc(S(=O)(=O)NNC2CC(=O)N(c3ccc(Br)cc3)C2=O)cc1 (centres undefined)	none (no result: Sm TGR block)
CCCS(=O)(=O)c1c(S(=O)(=O)CCC)c2c(N)cccn2c1C(=O)OC	none (no result: Sm TGR block)
COc1ccccc1[C@@H]1C(c2ccccc2)=NN(c2ccc(Br)cc2)[C@H]1C(=O)N1CCOC1=O	none (no result: Sm TGR block)
O=C(C1CCC1)N1CCCc2cc(S(=O)(=O)Nc3ccc(F)cc3)ccc21	none (no result: SARS PLP yeast)
Clc1ccc(C2=CC(c3ccco3)n3ncnc3N2)cc1 (centres undefined)	Sm TGR block 50µM
CC(C)(C)c1ccc2c(c1)C(=O)c1ccccc1C2=O	none
Cc1ccc(S(=O)(=O)N2CCCc3cc(NC(=O)c4ccccc4Cl)ccc32)cc1	none (no result: SARS PLP yeast)
CSc1ncc(CN2CCc3c([nH]c4ccccc34)C2C(C)(C)C)cn1 (centres undefined)	Sm TGR block inconclusive
CC(=O)Nc1ccc(C(=O)COC(=O)CCS(=O)(=O)c2ccccc2)cc1	none
Cc1oc2c(c1C(=O)NCc1cccc(Br)c1)C1=NCCN1C=N2	none (no result: SARS PLP yeast)
Cc1ccnc(Sc2ccc([N+](=O)[O-])cc2[N+](=O)[O-])n1	Sm TGR block inconclusive
